Measurements from PubChem BioAssay (NCATS).
Results filed as inconclusive are left out. The list shows a part of the results. The source made the active and inactive calls. Unless noted, calls follow the shape of the dose curve; as a rule, active = well fitted curve in the direction sought with a large enough effect; inconclusive = small, poorly fitted or top-dose-only effect, or another doubt; inactive = no such curve, though single readings can be large; an effect the other way counts as inactive or inconclusive.

What was measured:
[1] = molecular target: DNA polymerase iota (Homo sapiens) (UniProt Q9UNA4); test: qHTS for Inhibitors of Polymerase Iota: Confirmatory Assay for Cherry-picked Compounds (AID 720496); details: Pol iota primer extension, TAMRA/BHQ fluorescence; also: potency is read from the fitted curve at half-maximal effect
Excerpt: DNA polymerases, such as polymerase iota (Pol iota), are involved in DNA repair. Pol iota specifically plays an important role in translesion synthesis, where the normal high-fidelity DNA polymerases cannot proceed and DNA synthesis stalls. […] Thus, while Pol eta and most likely Pol iota's normal functions are to protect humans against the deleterious consequences of DNA damage, under certain conditions they can have deleterious effects on human health. As a consequence, small molecule inhibitors of Pol iota (identified from a high throughput replication assay) have potential therapeutic applications. A 1536-well format, fluorescence based, high-throughput screen (AID 588590) is developed in collaboration with the National Institute of Child Health & Human Development (NICHD) to screen for inhibitors of the […]. This screen is used to validate the activity of the selected compounds from the primary assay against the […]. Inhibition is the desired outcome for this assay. […]
Three microliters of reagents (buffer in column 3 and 4 as negative control while 10 nM Pol iota in columns 1, 2, and 5-48) were dispensed into a 1536-well black solid-bottom plate. […] The assay plates were initially read after 0 min and again after 10 min of kinetic reaction using the PerkinElmer Viewlux reader equipped with 525 nm excitation and 598 nm emission filters.

[2] = molecular target: DNA polymerase eta (Homo sapiens) (UniProt Q9Y253); test: qHTS for Inhibitors of Polymerase Eta: Confirmatory Assay for Cherry-picked Compounds (AID 720502); details: Pol eta primer extension, TAMRA/BHQ fluorescence, 10 min; also: potency is read from the fitted curve at half-maximal effect
Procedure, shortened: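 Enzyme at 10 nM is mixed with pin-transferred compound and left 15 min at room temperature. Substrate (50 nM final) is then added, and plates are read at 0 min and after 10 min.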

[3] = molecular target: Tyrosyl-DNA phosphodiesterase 1 (Homo sapiens) (UniProt Q9NUW8); test: Confirmation Assay for Inhibitors of Tyrosyl-DNA Phosphodiesterase (TDP1) (AID 489007); details: recombinant human TDP1 enzymatic activity, dose-response; also: potency is read from the fitted curve at half-maximal effect; nearly all actives have a fitted effect of over 40% in size
Procedure, shortened: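 Tdp1 1 nM + cpd, 15 min RT; add biotin/phosphotyrosine-FITC oligo 15 nM, 5 min RT; add AS donor/acceptor beads 10 ug/ml, 10 min RT; read AlphaScreen. No-enzyme wells = max signal.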

[4] = molecular target: Ferritin light chain (Equus caballus) (UniProt P02791); test: qHTS Validation Assay for Identification of Novel General Anesthetics (AID 2323); details: horse apoferritin, anesthetic-site fluorescent probe displacement; series mostly up to 76.9 µM
Procedure, shortened: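 10 uM horse-spleen apoferritin + 1-AMA (50% saturated, PBS); cpd pin-transferred, 10 min RT. Ex 380/Em 535 nm endpoint. Activity normalized between free 1-AMA and 1-AMA/apoferritin; 4-parameter Hill fit of concentration-response.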

[5] = Validation screen for inhibitors of Lassa infection (AID 463096; calls by dose curve); details: Lassa virus infection, cell-based; series mostly up to 46.1 µM

Chain of DNA polymerase iota (Homo sapiens) (Q9UNA4 whole entry, looked up): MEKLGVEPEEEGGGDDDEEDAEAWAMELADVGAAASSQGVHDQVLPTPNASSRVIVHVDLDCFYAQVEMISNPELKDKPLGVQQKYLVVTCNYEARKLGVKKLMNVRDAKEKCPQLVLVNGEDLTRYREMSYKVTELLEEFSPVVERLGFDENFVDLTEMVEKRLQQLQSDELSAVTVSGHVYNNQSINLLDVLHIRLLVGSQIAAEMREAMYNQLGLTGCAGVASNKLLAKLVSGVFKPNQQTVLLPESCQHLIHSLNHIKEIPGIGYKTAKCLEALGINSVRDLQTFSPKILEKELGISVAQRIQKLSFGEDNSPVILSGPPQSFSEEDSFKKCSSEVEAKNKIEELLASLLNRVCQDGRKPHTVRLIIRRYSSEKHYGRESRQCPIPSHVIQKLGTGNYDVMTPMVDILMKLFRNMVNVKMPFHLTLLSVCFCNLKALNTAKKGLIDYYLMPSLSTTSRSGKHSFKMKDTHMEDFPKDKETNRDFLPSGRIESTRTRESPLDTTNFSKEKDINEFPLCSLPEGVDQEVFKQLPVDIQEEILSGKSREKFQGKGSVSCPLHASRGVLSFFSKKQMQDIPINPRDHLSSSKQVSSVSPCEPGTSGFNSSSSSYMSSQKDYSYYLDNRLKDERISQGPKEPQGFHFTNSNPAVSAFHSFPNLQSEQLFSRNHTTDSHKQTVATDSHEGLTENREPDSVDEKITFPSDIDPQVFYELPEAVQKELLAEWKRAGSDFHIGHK
Chain of Tyrosyl-DNA phosphodiesterase 1 (Homo sapiens) (Q9NUW8 whole entry, looked up): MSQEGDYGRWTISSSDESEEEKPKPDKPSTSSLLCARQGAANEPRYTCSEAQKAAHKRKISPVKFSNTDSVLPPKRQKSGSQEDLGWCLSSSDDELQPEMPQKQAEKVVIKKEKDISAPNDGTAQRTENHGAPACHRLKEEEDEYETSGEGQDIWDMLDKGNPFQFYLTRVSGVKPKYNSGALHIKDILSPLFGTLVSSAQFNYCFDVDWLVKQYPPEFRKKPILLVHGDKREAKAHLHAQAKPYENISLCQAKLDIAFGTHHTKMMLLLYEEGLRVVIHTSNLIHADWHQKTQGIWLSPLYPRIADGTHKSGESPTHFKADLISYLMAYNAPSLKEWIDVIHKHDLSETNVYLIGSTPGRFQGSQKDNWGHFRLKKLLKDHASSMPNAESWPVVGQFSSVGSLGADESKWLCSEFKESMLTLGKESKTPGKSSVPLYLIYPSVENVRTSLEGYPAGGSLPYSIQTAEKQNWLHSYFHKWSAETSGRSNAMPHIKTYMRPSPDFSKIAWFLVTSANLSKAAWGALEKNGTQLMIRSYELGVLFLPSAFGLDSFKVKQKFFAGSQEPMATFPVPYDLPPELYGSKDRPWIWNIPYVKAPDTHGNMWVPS
Chain of Ferritin light chain (Equus caballus) (P02791 2-175 limits assumed): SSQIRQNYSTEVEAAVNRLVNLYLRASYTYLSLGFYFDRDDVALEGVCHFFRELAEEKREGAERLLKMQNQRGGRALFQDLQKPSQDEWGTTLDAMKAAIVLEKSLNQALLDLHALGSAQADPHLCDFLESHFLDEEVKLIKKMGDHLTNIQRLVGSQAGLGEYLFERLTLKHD
Chain of DNA polymerase eta (Homo sapiens) (Q9Y253 whole entry, looked up): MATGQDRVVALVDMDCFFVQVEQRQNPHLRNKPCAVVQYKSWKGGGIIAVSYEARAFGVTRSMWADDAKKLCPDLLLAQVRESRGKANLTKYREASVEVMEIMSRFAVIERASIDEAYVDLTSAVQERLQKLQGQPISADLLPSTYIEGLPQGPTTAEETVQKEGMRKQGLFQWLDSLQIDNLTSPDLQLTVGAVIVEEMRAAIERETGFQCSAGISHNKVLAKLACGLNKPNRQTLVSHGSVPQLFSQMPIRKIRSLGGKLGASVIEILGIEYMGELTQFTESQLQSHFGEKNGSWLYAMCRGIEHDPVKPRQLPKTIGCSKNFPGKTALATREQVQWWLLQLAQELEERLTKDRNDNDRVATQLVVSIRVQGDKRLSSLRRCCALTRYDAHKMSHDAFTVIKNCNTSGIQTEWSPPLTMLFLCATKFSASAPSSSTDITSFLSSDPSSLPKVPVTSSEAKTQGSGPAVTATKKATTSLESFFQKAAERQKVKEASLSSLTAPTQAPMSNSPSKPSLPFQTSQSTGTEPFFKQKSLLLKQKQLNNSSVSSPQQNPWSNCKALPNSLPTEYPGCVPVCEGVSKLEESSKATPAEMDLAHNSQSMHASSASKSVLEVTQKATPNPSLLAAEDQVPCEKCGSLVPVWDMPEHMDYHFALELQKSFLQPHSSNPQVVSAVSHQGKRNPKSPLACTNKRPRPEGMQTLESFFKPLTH

Compound: Cc1c(C(=O)O)cccc1-n1c(C)cc(/C=C2\C(=O)NC(=O)N(c3ccc4c(c3)OCO4)C2=O)c1C
- Potency [1]: 15 µM (active)
- Potency [2]: 8.49 µM (active)

Compound: O=C(O)c1cc[c]([Sb](=[O])([OH])[OH])cc1[N+](=O)[O-]
- Potency [3]: 2 µM (active)

Compound: CN1C2CCC1CC(NC(=O)c1nn(C)c3ccccc13)C2 (stereo not given)
- outcome [4]: inactive
- outcome [5]: inactive
